Experimental data published in PubChem BioAssay (NCI).
Compounds without any hit were thinned out: in the full panel of roughly 83,000, 20% have a hit.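 The test compound was applied at a single concentration to cells in 96-well plates for 48 hours, and percent growth was recorded.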 A number with no mark means an inactive call. Active and inactive are the calls of the source. Rule for the calls: active = growth percent below 10; inactive = the rest.

How the values were obtained:
Test in all cases: NCI-60 one-dose screen, 48 h (100 = growth as untreated, 0 = no growth, -100 = all killed)
Details in all cases: 10 µM unless noted
SR leukemia = tested on: SR leukemia
RPMI-8226 leukemia = tested on: RPMI-8226 leukemia
OVCAR-8 ovarian = tested on: OVCAR-8 ovarian
OVCAR-5 ovarian = tested on: OVCAR-5 ovarian
OVCAR-4 ovarian = tested on: OVCAR-4 ovarian
SK-OV-3 ovarian = tested on: SK-OV-3 ovarian
IGROV1 ovarian = tested on: IGROV1 ovarian
OVCAR-3 ovarian = tested on: OVCAR-3 ovarian
HS 578T breast = tested on: HS 578T breast
NCI/ADR-RES ovarian = tested on: NCI/ADR-RES ovarian
T-47D breast = tested on: T-47D breast
BT-549 breast = tested on: BT-549 breast
MDA-MB-435 melanoma = tested on: MDA-MB-435 melanoma
SW-620 colon = tested on: SW-620 colon
MCF7 breast = tested on: MCF7 breast
HCT-116 colon = tested on: HCT-116 colon
HCC-2998 colon = tested on: HCC-2998 colon
KM12 colon = tested on: KM12 colon

Row | SMILES | growth (SR leukemia) | growth (RPMI-8226 leukemia) | growth (OVCAR-8 ovarian) | growth (OVCAR-5 ovarian) | growth (OVCAR-4 ovarian) | growth (SK-OV-3 ovarian) | growth (IGROV1 ovarian) | growth (OVCAR-3 ovarian) | growth (HS 578T breast) | growth (NCI/ADR-RES ovarian) | growth (T-47D breast) | growth (BT-549 breast) | growth (MDA-MB-435 melanoma) | growth (SW-620 colon) | growth (MCF7 breast) | growth (HCT-116 colon) | growth (HCC-2998 colon) | growth (KM12 colon)
1 | N#Cc1nn(-c2ccccn2)c(N)c1C#N | 86.2% | 110% | 106% | 97.5% | 105% | 91.5% | 108% | 114% | 105% | 104% | 84.1% | 98.3% | 101% | 115% | 99.8% | 87.7% | 106% | 101%
2 | Cc1ccc2c(c1)CC(O)CC1C(=O)N(CCO)CC(=O)N21 (centres undefined) | 87.3% | 98.8% | 101% | 101% | 113% | 103% | 112% | 115% | 103% | 104% | 93.1% | 103% | 106% | 106% | 96.8% | 95.9% | 104% | 105%
3 | CCOC(=O)CC1C(CNC(=O)NC)OC(n2cnc3c(NC(=O)Nc4ccccc4)ncnc32)C1O[Si](C)(C)C(C)(C)C (centres undefined) | 28.2% | 11.2% | 65.4% | 99.6% | 61.2% | 93.6% | 51.1% | 79.6% | 43.9% | 85.6% | 27.1% | 81.6% | 53.6% | 71.2% | 18.1% | 16.7% | 61.8% | 43.4%
4 | O=C(Nc1ccc2c(c1)-c1ccccc1C2)C1CC(=O)N(c2ccc3c(c2)OCO3)C1 (centres undefined) | 77.2% [50 µM] | 81.8% [50 µM] | 28.5% [50 µM] | 83.5% [50 µM] | 2.45% [50 µM] (active) | 76.1% [50 µM] | 80.5% [50 µM] | 31.3% [50 µM] | 31.7% [50 µM] | 58.9% [50 µM] | 52.8% [50 µM] | 80.3% [50 µM] | 70.7% [50 µM] | 75.2% [50 µM] | 65.6% [50 µM] | 36.8% [50 µM] | 81% [50 µM] | 51.2% [50 µM]
5 | [2H]C([2H])([2H])Oc1ccc(/C=C/C(=O)/C=C(/C=C/c2ccc(OC([2H])([2H])[2H])c(OC([2H])([2H])[2H])c2OC([2H])([2H])[2H])OB(F)F)c(OC([2H])([2H])[2H])c1OC([2H])([2H])[2H] | 8.05% (active) | 18.9% | 9.4% (active) | 91.1% | 65.2% | 103% | 57.1% | 14.5% | 60% | 54.6% | 51.7% | 78.6% | 26.7% | 18.4% | 28.2% | 6.6% (active) | 120% | 81.3%
6 | CN1CC(c2ccccc2)C(C(=O)c2ccc(Br)cc2)C12C(=O)Nc1ccccc12 (centres undefined) | 97% | 88.2% | 98.8% | 98.9% | 96.3% | 93.6% | 79.7% | 101% | 94.2% | 79.7% | 81.5% | 111% | 106% | 95.4% | 98.5% | 86.3% | 99.7% | 101%
7 | COc1ccc(S(=O)(=O)NC2c3ccccc3CC2O)cc1OC (centres undefined) | 100% | 104% | 107% | 104% | 117% | 115% | 106% | 112% | 98.8% | 105% | 105% | 112% | 105% | 100% | 97.3% | 104% | 99.8% | 101%
8 | Cc1ccccc1NC(=O)c1sc2nc3c(cc2c1N)CCCC3 | 14.3% | 21.3% | 29.7% | 81.6% | 61.8% | 25.1% | 57% | 11.3% | 55.8% | 26.5% | 29.6% | 63.5% | -18.4% (active) | 19.2% | 13.3% | 29% | 64.8% | 25.2%
